About 8,600 (12%) of roughly 69,000 compounds showed an effect of 50% or more. Only a selection was taken, and strong results are over-represented in it overall.

This experiment concerns Plasmodium berghei. In words: Screen against P. berghei liver stage (PbLuc), transformed with Luciferase, at 10uM. It is filed as functional, HepG2. The following applies: tested at 10 uM.
As for `CNc1cc(N2CCCC2CNCc2cccs2)ncn1` (centres undefined), the INHIBITION is given as 36.8%.

Take `Cc1cn2c(n1)CCC(NS(=O)(=O)c1ccc(C)s1)C2` (centres undefined): the INHIBITION is recorded as 34.4%.

Turning to `CC(C)c1nccn1C(C)C(=O)N1CCN(c2ccccc2Cl)CC1` (centres undefined), the INHIBITION was 64.6%.

Consider `Cn1nc(CNC(=O)c2ccc(OC(F)(F)F)cc2)c2c1CCOC2`, for which the INHIBITION is -6.42%.

`CCN1CCN(C(C)(C)CNc2nc(C)cc(C3CCC3)n2)CC1`: the INHIBITION is 9.52%.

As for `CC(=O)NCc1noc2c1CN(Cc1cnn(C)c1)CC2`, the INHIBITION is 46.7%.

On to `Cc1ccc(C(=O)N2CCCN(Cc3cccs3)CC2)n1C`, for which the INHIBITION stood at 6.683%.

Take `O=C(NCCc1nnc[nH]1)Nc1cccc(SC(F)F)c1`: the INHIBITION is 51.7%.

As for `O=C(c1cnccn1)N1CCN(Cc2cscn2)CC1`, the INHIBITION is on record as 25.85%.

`CSCc1nc(CCNC(=O)C2CCCN(C(C)=O)C2)cs1` (centres undefined): the INHIBITION is -90.8%.

For the molecule `c1cnc(NC[C@@H]2CCC[C@@H]3CN(Cc4cc[nH]n4)C[C@@H]32)nc1`, the INHIBITION is listed as 1.81%.

`CN(Cc1ccc(-n2cccn2)cc1)C(=O)CCC(F)(F)F`: the INHIBITION was 35.1%.

With `CNC(=O)[C@@H]1CN(C(=O)C2CCC2)C[C@H]1c1ccnc(N2CCCC2)n1`, the INHIBITION is on record as -33.3%.

Consider `OC1CCN(Cc2ccc(CNc3ccc(Cl)cn3)cc2)CC1`, for which the INHIBITION came out at 54.3%.

Take `CNS(=O)(=O)c1cccc(CNc2nccc(C(F)(F)F)n2)c1`: the INHIBITION is on record as 71.3%.

As for `Cc1noc(C)c1-c1ccc(C2CCCN2C(=O)c2cccnn2)nc1` (centres undefined), the INHIBITION is recorded as 31.6%.

With `Cc1ccc(CN(C)C(=O)CN2CCCC2c2cnn(C)c2)cc1` (centres undefined), the INHIBITION worked out at -1.79%.

As to `COCCNC(=O)CN1CCCC1c1c(C)nn(C)c1Cl` (centres undefined), the INHIBITION is recorded as 36.1%.

For `Cc1ccc(-c2ccsc2C(=O)NC2CCS(=O)(=O)C2)cc1` (centres undefined), the INHIBITION is given as -63.5%.

On to `CC1(C2CCN(CC(N)=O)CC2)CN(Cc2ccccc2)C(=O)O1` (centres undefined), for which the INHIBITION is 1.5%.

Take `CCc1cnc(C(C)NC(=O)N2CCCN(CC(F)F)CC2)s1` (centres undefined): the INHIBITION is reported as -37.8%.

For `CC(C)(C)c1noc(CCC(=O)NCC2CCS(=O)(=O)C2)n1` (centres undefined), the INHIBITION amounted to 26.4%.

Regarding `Nc1cc(-c2cc[nH]n2)nc(N2CCCC2)n1`, the INHIBITION is given as 20.5%.

`CC(=O)N1CCCC(Cc2cncc(Br)c2)CC1` (centres undefined): the INHIBITION is on record as 54.6%.

On to `CN(C)C(=O)[C@H]1C[C@H]2CN(S(=O)(=O)c3ccccc3)C[C@@H]1O2`, for which the INHIBITION was 33.4%.

`CN(C)c1nc(NCCCN2CCc3ccccc32)ncc1F`: the INHIBITION worked out at 55.1%.

As for `Cc1ncncc1C(=O)N1CCCC(n2cccn2)C1` (centres undefined), the INHIBITION is reported as 2.97%.

As to `COCC(C)(C#N)NC(=O)COc1ccccc1Br` (centres undefined), the INHIBITION turned out to be -3.81%.

Take `Cn1cccc(NC(=O)NCCc2cccc(O)c2)c1=O`: the INHIBITION came out at 57.3%.

`CC(=O)c1cnc(NCCN2CCCC(c3ccccc3)C2)nc1C` (centres undefined): the INHIBITION came to 23.3%.

Turning to `Cc1nc(C2CCN(C(=O)c3ccnn3C)CC2)c2sccn12`, the INHIBITION is 15.9%.

`CCc1n[nH]c(C2CN(CCS(C)(=O)=O)CCO2)n1` (centres undefined): the INHIBITION is recorded as 25.6%.

As to `CC1(c2ncc(CN3CCN(c4ncccn4)CC3)cn2)CCCCO1` (centres undefined), the INHIBITION was 23.15%.

As to `c1ccc(-c2nc(CNC3CCCN(c4cccnn4)C3)no2)cc1` (centres undefined), the INHIBITION is recorded as 48.4%.

For the molecule `COc1ccc(CNC(=O)C2=NN(c3ccc(C)cc3)C(=O)CN2)cc1`, the INHIBITION was 79.5%.

Turning to `CCC(O)CN1CCN(C(=O)c2ccc(N(C)C)nn2)CC1` (centres undefined), the INHIBITION came to -26.6%.

As to `CC(C)NC(=O)NCc1ccc(C(=O)NC(C)Cn2cccn2)cc1` (centres undefined), the INHIBITION is 3.73%.

For `CC(C)Cc1cc(C(=O)NCC2CCCN(Cc3ccco3)C2)on1` (centres undefined), the INHIBITION turned out to be -63.8%.

`CC(C)c1cc(C(=O)NCC2CCCN(C(C)C)C2)n(C)n1` (centres undefined): the INHIBITION amounted to 34.1%.

For the molecule `O=C(NCc1ccco1)[C@@H]1CCO[C@@H]2CCN(c3ncccn3)C[C@H]21`, the INHIBITION is on record as 17.1%.

As to `CC(NC(=O)N(C)CCOc1ccccc1F)c1nncn1C` (centres undefined), the INHIBITION came out at 7.08%.

Regarding `CN(C)c1ncccc1CN1CCOC(C(=O)Nc2ccccc2)C1` (centres undefined), the INHIBITION is recorded as 37.6%.

`Cc1cc(N2CCCC(N(C)C)C2)n2nc(C)cc2n1` (centres undefined): the INHIBITION was -1.16%.

With `CNc1cc(N2CCC(O)(CNC(=O)c3ccc(C)nc3)C2)ncn1` (centres undefined), the INHIBITION came out at 12.3%.

With `O=C(NCc1nncn1C1CC1)c1ccccc1Oc1cccnc1`, the INHIBITION is recorded as -18.3%.

For `COc1c(C)cnc(CN2CCC(N(C)S(C)(=O)=O)CC2)c1C`, the INHIBITION is given as -21.9%.

For the molecule `CCN(Cc1cccc2c1OCO2)C(=O)Nc1cn[nH]c1`, the INHIBITION was found to be -16%.

On to `O=S(=O)(NCC(O)c1ccc(C(F)(F)F)cc1)C1CC1` (centres undefined), for which the INHIBITION was 72.2%.

Consider `O=C(Cc1ccncc1)N1C[C@H]2CC[C@@H](C1)N(Cc1ccccc1)C2=O`, for which the INHIBITION came out at 63.7%.

With `CN(C)CCN1CCOCC2(C1)CN(Cc1ccsc1)CCO2` (centres undefined), the INHIBITION is 25.6%.

As for `CCCNC(=O)c1cc2c(s1)CCN2C(=O)c1ccccc1`, the INHIBITION amounted to -27%.

Regarding `CC(C)NC(=O)[C@@H]1C[C@H](N)CN1C(=O)C1(c2ccc(Cl)cc2)CCC1`, the INHIBITION is reported as 41.5%.

As for `O=C([C@H]1CC[C@@H]2[C@@H](CCN2C2CCCC2)O1)N1CCOCC1`, the INHIBITION stood at -3.26%.

As for `COc1cccc(CCC(=O)N2CCN(Cc3noc(C)n3)CC2)c1`, the INHIBITION is -30.7%.

`CC(CN1CCC2(CC1)N=C(c1cccnc1)NC2=O)c1ccccc1` (centres undefined): the INHIBITION was 70.1%.

Regarding `Cc1cccc(Cn2c(=O)[nH]c3csnc3c2=O)c1`, the INHIBITION is on record as 12.8%.

Take `COc1ccc(CN2CC[C@@H](O)[C@@H]2Cc2ccccc2)cc1`: the INHIBITION is recorded as -23.7%.

`O=C(c1csc2nc(-c3ccc(Cl)cc3)cn12)N1CCCC(CO)C1` (centres undefined): the INHIBITION was found to be -16.6%.

For the molecule `CSc1ccc(C(=O)C2CCCN(C(=O)CCn3cnnn3)C2)cc1` (centres undefined), the INHIBITION turned out to be 5.91%.

`O=C(NCCn1ccnc1)N1CCCC1c1ccc2c(c1)OCCO2` (centres undefined): the INHIBITION worked out at -1.25%.

As for `Cc1cc(C(=O)NCC2OCCc3cn(CC4CC4)nc32)c(C)[nH]1` (centres undefined), the INHIBITION is 26.5%.

Turning to `CCOc1cc(C=Cc2ncc(C(=O)NC)s2)ccc1OC`, the INHIBITION is on record as 72.2%.

In the case of `O=C(c1cnco1)N1CCC(Cc2cnc3ccccc3c2)CC1`, the INHIBITION worked out at 14.4%.

As to `O=C(CC1CCCCC1)N1CCOCC1CO` (centres undefined), the INHIBITION was found to be -40%.

For `Nc1cc2c(nn1)CCN(C(=O)CCc1ccc3c(c1)OCO3)C2`, the INHIBITION was found to be 32.9%.

For the molecule `c1coc(CN2CCc3onc(Cn4cccc4)c3C2)c1`, the INHIBITION stood at 20.1%.

For `Cc1ccc(-c2ccnc(N3CCC4(CC3)CNC(=O)O4)n2)c(C)n1`, the INHIBITION is given as 30.9%.

For `CC(C)N1CCC(Nc2ccn(C)n2)C1=O` (centres undefined), the INHIBITION is 23.1%.

With `CCc1nc(NS(=O)(=O)c2ccc(F)cc2Cl)no1`, the INHIBITION was found to be 56.1%.

For the molecule `Cc1ccc(C(C(=O)NCc2n[nH]c(N)n2)N(C)C)cc1` (centres undefined), the INHIBITION is listed as 19.5%.

Consider `N#Cc1cc(F)c(NCCc2ccc(F)cc2)c(F)c1`, for which the INHIBITION is 23.9%.

On to `O=C(C1CCS(=O)(=O)CC1)N1CCC(Cc2ccc(F)cc2)CC1`, for which the INHIBITION worked out at 57.3%.

In the case of `Cc1ncc(-c2ccnc(N[C@@H](C)CO)n2)c(C2CCCCC2)n1`, the INHIBITION is given as 47.1%.

Take `COC(=O)c1cccc(C(=O)N2CCN(c3cccc(C)c3C)CC2)n1`: the INHIBITION came to 74.2%.

These data come from ChEMBL document CHEMBL4513216, “Probing the Open Global Health Chemical Diversity Library for Multistage-Active Starting Points for Next-Generation Antimalarials” (ACS Infect Dis, 2020).
